Where “and” joins values, the source holds several entries; their conditions need not be identical. Equal values may be shown once. Records with an inconclusive call do not appear. Some compounds were tested as several samples or in several runs, with calls that do not always agree. Calls of active or inactive are those of the source. Rule for the calls: active = hit-call score of the fitted dose curve at least 0.9, where 1 is the maximum; inconclusive = response in the unintended direction; inactive = score below 0.9.

Chain of Cellular tumor antigen p53 (Homo sapiens) (P04637 whole entry, looked up): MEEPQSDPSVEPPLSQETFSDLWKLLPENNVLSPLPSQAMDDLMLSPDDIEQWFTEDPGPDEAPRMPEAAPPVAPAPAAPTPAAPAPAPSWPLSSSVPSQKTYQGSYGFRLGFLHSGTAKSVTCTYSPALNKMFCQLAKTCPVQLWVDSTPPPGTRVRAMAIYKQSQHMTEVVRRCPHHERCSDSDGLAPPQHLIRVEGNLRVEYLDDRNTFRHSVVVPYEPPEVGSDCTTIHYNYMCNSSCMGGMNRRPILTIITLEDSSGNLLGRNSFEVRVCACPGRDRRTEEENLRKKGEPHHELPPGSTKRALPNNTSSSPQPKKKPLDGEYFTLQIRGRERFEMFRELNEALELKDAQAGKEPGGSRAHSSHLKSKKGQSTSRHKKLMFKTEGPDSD

Test system in the first experiment: not listed separately
Nature of the experiment: TOX21_p53_BLA_p4_viability: Viability Assessment in the Tox21 HCT-116 p53 Agonism Beta-lactamase Assay, Phase 4 (AID 2283597).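 Note: hits lower the luminescence signal meaning cytotoxicity.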 Put shortly: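 ATP content by CellTiter-Glo luminescence, 30 min RT, read after the beta-lactamase ratio step. Cells: HCT116, 4000/well, compound added after 5 h, exposure 16 h at 37C. Signal loss = reduced viability.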
As for `CCCc1ccc(N)cc1`, the result was inactive.

In the case of `CCCCCC(=O)O[C@]1(C(C)=O)CC[C@H]2[C@@H]3CCC4=CC(=O)CC[C@]4(C)[C@H]3CC[C@@]21C`, the outcome was inactive.

`O=[N+]([O-])c1cc(N(CCO)CCO)ccc1NCCO`: the result was inactive.

Turning to `CCCCCc1cccc(=O)o1`, the outcome was inactive.

On to `CC(C)OB(OC(C)C)OC(C)C`, for which the call was inactive.

For `CCCCC(CC)COC(=O)COc1ccc(Cl)cc1C` (stereo unspecified), the outcome was inactive.

Take `O=S(=O)(O)c1cc(S(=O)(=O)O)c2c(N=Nc3ccccc3)c(O)ccc2c1`: the call was inactive.

Take `CCCCCCCCOC(C)=O`: the compound was classed as inactive.

With `CC(=O)CC(C)(C)C1CCCCC1`, the compound was called inactive.

Take `COC(=O)C(C)Oc1ccc(Oc2ncc(C(F)(F)F)cc2Cl)cc1` (stereo unspecified): the outcome was inactive.

On to `COc1ccccc1NC(=O)CC(C)=O`, for which the compound was classed as inactive.

Take `CCCCOCCOCCOCCO`: the result was inactive.

For the compound `COC(=O)c1ccc(C(=O)OC)cc1`, the outcome was inactive.

`CCCCCCOc1ccc(O)cc1`: the AC50 was 65 µM (active).

`Nc1ccc(O)c(N)c1`: the call was inactive.

The target of a further experiment is Cellular tumor antigen p53 (Homo sapiens) (UniProt P04637). Description: TOX21_p53_BLA_p5_ratio: Tox21 HCT-116 p53 Agonism Beta-lactamase Assay, Ratio, Phase 5 (AID 2283599). A digest of the protocol:
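HCT-116 cells carrying a p53-inducible beta-lactamase reporter were seeded at 4000 cells/well and dosed after 5 h with compound in DMSO (217-fold dilution). After 16 h at 37C, CCF4-AM substrate was added for 2 h, and the 460/530 nm emission ratio was scored as gain-of-signal versus DMSO.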
As to `CC(=O)CCC=C(C)CCC=C(C)C`, the outcome was inactive.

As for `CC(=O)c1cccnc1`, the result was inactive.

With `O=C(c1ccc(OCCN2CCCCC2)cc1)c1c(-c2ccc(O)cc2)sc2cc(O)ccc12`, the concentration at half-maximal activity (AC50) is 72.8 µM (active) and 81.5 µM (active) and 36.2 µM (active).

As for `CCCCCCCC(=O)N(C)C`, the result was inactive.

On to `C#C[C@]1(O)CC[C@H]2[C@@H]3CCc4cc(O)ccc4[C@H]3CC[C@@]21C`, for which the AC50 was 11.7 µM (active) and 13.9 µM (active) and 7.67 µM (active).

As to `CCc1cccc(O)c1`, the outcome was inactive.

`COC(=O)c1cccc(C(=O)OC)c1`: the outcome was inactive.

Regarding `O=C(OCc1ccccc1)c1ccccc1O`, the outcome was inactive.

For the compound `Cc1ccncc1`, the outcome was inactive.

Turning to `CCOC(=O)C=Cc1ccccc1`, the outcome was inactive.

As for `CC(O)COCC(C)O` (stereo unspecified), the outcome was inactive.

Regarding `CC(O)CNCC(C)O` (stereo unspecified), the result was inactive.

With `[O-]/[N+](=N\O)c1ccccc1`, the outcome was inactive.

Consider `CC(=O)CC(=O)N(C)C`, for which the outcome was inactive.

Regarding `CC/C=C\CCOC(C)OCC` (stereo unspecified), the outcome was inactive.

With `CCCc1ccc(N)cc1`, the result was inactive.

Turning to `CCCCCC(=O)O[C@]1(C(C)=O)CC[C@H]2[C@@H]3CCC4=CC(=O)CC[C@]4(C)[C@H]3CC[C@@]21C`, the result was inactive.

Take `CCCCCc1cccc(=O)o1`: the outcome was inactive.

As to `CC(C)(O)C(=O)c1ccc(OCCO)cc1`, the outcome was inactive.

As to `CCOC(=O)C(=O)OCC`, the outcome was inactive.

For `CC(=O)CC(C)(C)C1CCCCC1`, the result was inactive.

Turning to `CC(C)=CC(=O)O`, the result was inactive.

Take `COc1ccccc1NC(=O)CC(C)=O`: the result was inactive.

Regarding `CCCCOCCOCCOCCO`, the outcome was inactive.

For `COC(=O)c1ccc(C(=O)OC)cc1`, the result was inactive.

As for `CC(C)CCCC(C)(C)O`, the result was inactive.

In the case of `Cc1cc(O)c2c(c1)C(=O)c1cc(O)cc(O)c1C2=O`, the AC50 is 11.9 µM (active) and the outcome was inactive.

Regarding `CCCCCCOc1ccc(O)cc1`, the AC50 was 52.4 µM (active).

As for `CC(C)C(=O)c1ccccc1`, the outcome was inactive.

For the compound `Nc1ccc(O)c(N)c1`, the result was inactive.

Source of the values: PubChem BioAssay (EPA / NIEHS).
